For 64 compounds, cytotoxicity call results are on record in the antibiotic and cytotoxicity screens of Wong et al. (2023).

Structures are written as SMILES. In all, about 39,000 compounds went through this assay and about 3,300 (8.5%) were called active. This is one part of a sample in which actives are shown more often than they occur.

This test has as its system HepG2. The experiment in a line: cytotoxicity call (relative viability < 0.9). Particulars: 10 µM.
For the compound `CC(=N)NCCCC[C@@H](N)C(=O)O`, the cytotoxicity call is “inactive”.
On to `C[C@H](CO)N1C[C@H](C)[C@H](CN(C)Cc2ccc(C(=O)Nc3ccccc3N)cc2)Oc2c(NC(=O)Nc3ccccc3)cccc2C1=O`, for which the cytotoxicity call was “inactive”.
To `C[N+](C)(C)CCCCNC(=O)[C@@H]1C[C@@H]2C(=O)N3CCC[C@H]3C(=O)N2[C@@H]1c1cccc(OCCO)c1` belongs “inactive”.
In the case of `COc1ccc(NC(=O)N(C)C[C@H]2OCCCC[C@H](C)Oc3ccc(NS(=O)(=O)c4c(C)noc4C)cc3C(=O)N([C@@H](C)CO)C[C@@H]2C)cc1`, the cytotoxicity call was “inactive”.
With `Cc1noc(C)c1S(=O)(=O)N(C)C[C@@H]1OCCCC[C@@H](C)Oc2ccc(NC(=O)Nc3ccccc3)cc2C(=O)N([C@H](C)CO)C[C@H]1C` the entry was “inactive”; with `COc1ccccc1CN(C)C[C@H]1OCc2ccccc2-c2c(n(C)c3ccccc23)C(=O)N([C@@H](C)CO)C[C@@H]1C`, “inactive”; with `C[C@@H]1CCCCO[C@H](CN(C)S(=O)(=O)c2ccc(Cl)cc2)[C@@H](C)CN([C@H](C)CO)C(=O)c2cc(NC(=O)Nc3cccc4ccccc34)ccc2O1`, “inactive”.
Regarding `C[C@@H]1CN([C@@H](C)CO)C(=O)Cc2cc(NC(=O)Nc3ccc(C(F)(F)F)cc3)ccc2O[C@H]1CN(C)S(=O)(=O)c1ccc(Cl)cc1`, the cytotoxicity call was “inactive”.
With `Cc1cc(C(=O)Nc2cccc3c2O[C@@H](CN(C)S(=O)(=O)c2cn(C)cn2)[C@@H](C)CN([C@H](C)CO)C3=O)n(C)n1` the entry was “inactive”; with `COc1ccc(CN(C)C[C@H]2OCCCC[C@H](C)Oc3ccc(NC(=O)NC4CCCCC4)cc3C(=O)N([C@@H](C)CO)C[C@@H]2C)cc1`, “inactive”.
With `Cc1cccc(C(=O)NN)c1` the entry was “inactive”; with `CCS(=O)(=O)N1CCO[C@]2(COCCN(c3cncnc3)C2)C1`, “inactive”; with `COc1ccc(CN(C)C[C@H]2OCCCC[C@H](C)Oc3ccc(NC(=O)Nc4ccc(OC)cc4)cc3C(=O)N([C@H](C)CO)C[C@@H]2C)cc1`, “active”.
To `Cc1ccc(CCSc2ccc(Cl)c(Cl)c2)cn1` belongs “active”; to `COc1ccc(CCNC(=O)c2cc3c(=O)n4cccc(C)c4nc3n(CCCN3CCOCC3)c2=N)cc1`, “active”; to `C[C@H](CO)N1C[C@H](C)[C@H](CN(C)Cc2ccc(Oc3ccccc3)cc2)Oc2ccc(NC(=O)Nc3ccc(F)cc3)cc2C1=O`, “active”.
Turning to `O=C(C[C@H]1CC[C@@H]2[C@H](COC[C@H](O)CN2C(=O)Nc2cccc(F)c2)O1)NCc1ccccc1Cl`, the cytotoxicity call is “inactive”.
On to `CN(C)CCCNC(=O)[C@@H]1c2ccccc2C(=O)N(Cc2cc(C(F)(F)F)cc(C(F)(F)F)c2)[C@H]1c1ccc(CO)cc1`, for which the cytotoxicity call is “inactive”.
With `Cc1ccc(S(=O)(=O)Nc2ccc3c(c2)C(=O)N([C@H](C)CO)C[C@@H](C)[C@@H](CN(C)C(=O)C2CCCCC2)OCCCC[C@@H](C)O3)cc1` the entry was “inactive”; with `C[C@@H](N)C(=O)OC(C)(C)Cc1ccc(Cl)cc1`, “inactive”; with `C[C@@H]1CN([C@@H](C)CO)C(=O)Cc2cc(NC(=O)Nc3ccc(C(F)(F)F)cc3)ccc2O[C@@H]1CN(C)CC1CCCCC1`, “active”.
With `C[C@H](CO)N1C[C@H](C)[C@H](CN(C)Cc2ccc(C(F)(F)F)cc2)Oc2ccc(NC(=O)CCCCCC(=O)Nc3ccccc3N)cc2CC1=O` the entry was “active”; with `C[C@H](CO)N1C[C@H](C)[C@@H](CN(C)C(=O)NC2CCCCC2)OCCCC[C@H](C)Oc2ccc(NC(=O)c3ccccc3)cc2C1=O`, “active”.
As to `Cc1ccc(S(=O)(=O)N(C)C[C@@H]2OCCCC[C@H](C)Oc3ccc(NC(=O)C4CCCCC4)cc3C(=O)N([C@H](C)CO)C[C@@H]2C)cc1`, the cytotoxicity call was “inactive”.
With `C[C@@H]1CN([C@@H](C)CO)C(=O)Cc2cc(NS(=O)(=O)c3ccc(Cl)cc3)ccc2O[C@@H]1CN(C)Cc1ccc(C(=O)Nc2ccccc2N)cc1` the entry was “inactive”; with `C[C@@H]1CN([C@@H](C)CO)C(=O)c2cc(NC(=O)CCCN(C)C)ccc2O[C@@H](C)CCCCO[C@@H]1CN(C)S(=O)(=O)c1cn(C)cn1`, “inactive”; with `C[C@@H]1CN([C@@H](C)CO)C(=O)c2cc(NC(=O)CCN3CCOCC3)ccc2O[C@H]1CN(C)Cc1ccc2c(c1)OCO2`, “inactive”.
In the case of `O=C(C[C@@H]1CC=CCC[C@@H](Cc2ccc(F)cc2)C(=O)OCCNC1=O)N[C@@H](CO)Cc1ccccc1`, the cytotoxicity call is “inactive”.
As for `Cc1noc(C)c1NC(=O)N(C)C[C@@H]1Oc2ccc(NC(=O)CCN3CCOCC3)cc2C(=O)N([C@H](C)CO)C[C@H]1C`, the cytotoxicity call is “inactive”.
To `C=C(C(=O)O)[C@@H](CCCCCCOC(=O)C(=O)OCCCCCC[C@@H](C(=C)C(=O)O)C(=O)O)C(=O)O` belongs “inactive”; to `C[C@@H]1CCCCO[C@@H](CN(C)S(=O)(=O)c2cccs2)[C@@H](C)CN([C@H](C)CO)C(=O)c2cc(NS(=O)(=O)c3ccc(Cl)cc3)ccc2O1`, “inactive”; to `C[C@@H]1CN([C@@H](C)CO)C(=O)c2cc(NC(=O)Nc3ccc(C(F)(F)F)cc3)ccc2O[C@@H]1CN(C)S(=O)(=O)c1ccc(F)cc1`, “active”.
As to `C[C@@H]1CCCCO[C@H](CN(C)Cc2ccc(C(=O)O)cc2)[C@@H](C)CN([C@H](C)CO)C(=O)c2cc(NC(=O)Nc3ccccc3)ccc2O1`, the cytotoxicity call is “inactive”.
With `C[C@@H]1CCCCO[C@@H](CN(C)Cc2ccc(Cl)c(Cl)c2)[C@@H](C)CN([C@H](C)CO)C(=O)c2cc(NS(=O)(=O)c3cccs3)ccc2O1` the entry was “inactive”; with `NCc1nc(-c2ccccc2)no1`, “inactive”; with `O=C(O)c1cccnc1`, “inactive”.
To `N=C(N)N1CCc2ccccc2C1.O=S(=O)(O)O` belongs “inactive”; to `Cc1ccc(S(=O)(=O)N2CCOCC2)cc1NC(=O)CN1C(=O)CN(C)C1=O`, “inactive”; to `CCS(=O)(=O)N1C[C@]2(CCN(CC2)Cc2cccc(c2)OC)c2c([nH]c3cc(ccc23)OC)[C@@H]1CO`, “inactive”.
To `Cc1ccc(S(=O)(=O)N(C)C[C@H]2OCCCC[C@@H](C)Oc3ccc(NS(=O)(=O)c4ccc(F)cc4)cc3C(=O)N([C@H](C)CO)C[C@H]2C)cc1` belongs “inactive”.
As to `C[C@H]1CN([C@@H](C)CO)C(=O)c2cc(NC(=O)CCCN(C)C)ccc2O[C@H]1CN(C)S(=O)(=O)c1ccccc1`, the cytotoxicity call is “inactive”.
With `CCCSc1nc(N[C@@H]2C[C@H]2c2ccc(F)c(F)c2)c2nnn([C@@H]3C[C@H](OCCO)[C@@H](O)[C@H]3O)c2n1` the entry was “inactive”; with `C[C@H]1CN([C@@H](C)CO)C(=O)c2cc(NC(=O)CCCN(C)C)ccc2O[C@H]1CN(C)Cc1ccccc1`, “inactive”; with `COCC(=O)Nc1ccc2c(c1)C(=O)N(C)[C@H]1CC[C@@H](CC(=O)N3CCc4ccccc4C3)O[C@@H]1CO2`, “inactive”.
To `Cn1c(=O)c2cc(S(=O)(=O)N3CCOCC3)ccc2n(C)c1=O` belongs “inactive”; to `C[C@H](CO)N1C[C@H](C)[C@H](CN(C)Cc2ccccc2)Oc2ccc(NC(=O)CCCN(C)C)cc2C1=O`, “inactive”.
To `O=C(CN1CCOCC1)NCC[C@H]1CC[C@H](NS(=O)(=O)c2ccc(Cl)cc2)[C@@H](CO)O1` belongs “inactive”; to `C[C@@H]1CN([C@H](C)CO)C(=O)Cc2cc(NC(=O)NC3CCCCC3)ccc2O[C@@H]1CN(C)Cc1ccc(C(F)(F)F)cc1`, “inactive”; to `C[C@@H]1CCCCO[C@H](CN(C)C(=O)C2CCCCC2)[C@H](C)CN([C@H](C)CO)C(=O)c2cc(NS(=O)(=O)c3cccs3)ccc2O1`, “inactive”.
For the compound `C[C@@H]1CN([C@@H](C)CO)C(=O)c2cccc(NC(=O)c3nc4ccccc4s3)c2O[C@@H]1CN(C)S(=O)(=O)c1cn(C)cn1`, the cytotoxicity call is “inactive”.
To `Cc1noc(C)c1NC(=O)Nc1ccc2c(c1)C(=O)N([C@H](C)CO)C[C@@H](C)[C@@H](CN(C)Cc1ccc(Cl)c(Cl)c1)OCCCC[C@H](C)O2` belongs “active”.
To `C[C@H](CO)N1C[C@H](C)[C@H](CN(C)Cc2ccc(C(F)(F)F)cc2)Oc2ccc(NC(=O)CCCCCC(=O)Nc3ccccc3N)cc2C1=O` belongs “inactive”.
Take `O=C(C=Cc1ccccc1)c1ccc(O)cc1`: the cytotoxicity call is “active”.
With `COc1ccc(CN(C)C[C@H]2OCCCC[C@@H](C)Oc3ccc(NC(=O)Nc4ccc(OC)cc4)cc3C(=O)N([C@@H](C)CO)C[C@H]2C)cc1` the entry was “active”.
With `CC(C)CC(=O)N1CCN(S(C)(=O)=O)CC1`, the cytotoxicity call is “inactive”.
With `CCOC(=O)c1c(CN2CCN(Cc3ccccc3)CC2)n(-c2ccccc2)c2cc(Br)c(O)cc12` the entry was “inactive”; with `CC1(C)C[C@H](c2nc(-c3ccccc3)cs2)CCS1`, “active”; with `C[C@@H]1CN([C@H](C)CO)C(=O)c2cc(NC(=O)NC3CCCCC3)ccc2O[C@@H]1CN(C)Cc1ccc(Oc2ccccc2)cc1`, “active”.
To `CC(C)(C)S(=O)N1Cc2cc(C(=O)NCc3ccc(Oc4ccccc4)cc3)nc(-c3cccc(-c4cccc(F)c4)c3)c2[C@@H]1CCO` (some centres undefined) belongs “active”; to `O=C(C[C@@H]1CC[C@H]2[C@@H](COC[C@@H](O)CN2C(=O)Nc2ccc(C(F)(F)F)cc2)O1)NCCc1ccncc1`, “inactive”.
With `C[C@H]1CN([C@@H](C)CO)C(=O)CCCn2cc(nn2)CO[C@@H]1CN(C)C(=O)Nc1ccc(C(F)(F)F)cc1` the entry was “inactive”.
With `C/N=C1\S[C@@H](CC(=O)NC(C)C)C(=O)N1C`, the cytotoxicity call was “inactive”.
To `C[C@H](CO)N1C[C@H](C)[C@H](CN(C)C(=O)Nc2ccc(F)cc2)OCCCC[C@H](C)Oc2ccc(NC(=O)C3CCCCC3)cc2C1=O` belongs “inactive”.
To `COc1ccc(S(=O)(=O)N(C)C[C@@H]2Oc3ccc(NS(=O)(=O)c4ccccc4)cc3C(=O)N([C@H](C)CO)C[C@H]2C)cc1` belongs “inactive”.
